Screening results as filed in PubChem.
Hits are enriched below; roughly 19% of the tested compounds scored in any of these assays.
MARV entry inh = Marburg virus entry inhibition. Marburg virus pseudotyped entry inhibition, cell reporter. 1.8% of 300,000 active. Potency, µM (series often up to 37.8 µM), inactives show at the top dose activity change, negative = inhibition, hits mostly inhibitors; calls by dose curve; tested in HEK293 cells; further: potency means the concentration at half of the fitted maximal effect; on the % scale 0 is the no-effect control and ±100 the full control effect
Pf growth 96h = P. falciparum growth inhibition at 96 hours | P. falciparum luciferase reporter growth, 96 h | Potency, µM (doses to about 28.7 µM), without a hit: at the highest dose activity change, negative = inhibition, actives largely listed as inhibitors | 6.9% of 320,000 active; further: potency means the concentration at half of the fitted maximal effect; on the % scale 0 is the no-effect control and ±100 the full control effect
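P. falciparum expressing integrated firefly luciferase, in erythrocytes at 2% hematocrit, 0.05% parasitemia, incubated with compounds 96 h at 37 C, 5% CO2. Growth inhibition read as loss of luminescence; two-generation exposure targets delayed-death apicoplast inhibitors.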
Lassa entry inh = blocks Lassa virus binding to or entry into cells. Lassa virus pseudotype entry inhibition, cell reporter. Potency, µM (doses to about 37.9 µM), for inactives: at the top dose activity change, negative = inhibition, actives largely listed as inhibitors. 1.2% of 300,000 active. AID 540256; calls by dose curve; tested in HEK293 cells; further: potency means the concentration at half of the fitted maximal effect; on the % scale 0 is the no-effect control and ±100 the full control effect; nearly all actives have a fitted effect of over 50% in size
CHX counter = affects cycloheximide protein synthesis inhibition readout, counter-screen; cell reporter, cycloheximide protein synthesis inhibition counterscreen; 12% of 300,000 active; max response, %; AID 2314; in the data active means max response mostly above about 13%, no sharp cut-off; inactive means mostly below about 14%; further: read at 38.3 µM for the half of the compounds with a filed dose; 0% is about no effect
Shiga toxin inh = Shiga toxin inhibition. AID 2315. inhibition, % at 38.7 µM. 9.2% of 290,000 active. Vero cells, Shiga toxin protein synthesis inhibition reporter; in the data active means inhibition mostly above about 28%, no sharp cut-off; inactive means mostly below about 43%; further: 0% is about no effect
Pf growth 48h = P. falciparum growth inhibition at 48 hours (one generation) | P. falciparum luciferase growth in erythrocytes, 48 h | 5.9% of 310,000 active | Potency, µM (top dose mostly 28.7 µM), without a hit: at the highest dose activity change, negative = inhibition, actives largely listed as inhibitors | AID 504832; further: potency means the concentration at half of the fitted maximal effect; on the % scale 0 is the no-effect control and ±100 the full control effect
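Growth was read as firefly luciferase luminescence after a 48 h, 37 C, 5% CO2 exposure of compounds to reporter-bearing P. falciparum cultures (0.1% parasitemia, 2% hematocrit final) in Albumax-supplemented RPMI 1640.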
* marks the source's active call; other numbers are inactive results; ? = inconclusive; / = no result given; [ ] = dose if it differs, or a comment. Unless noted, the call rests on the fitted dose curve; in most records, active means well fitted inhibition curve with a large enough effect; inconclusive means small, poorly fitted or top-dose-only effect, or another doubt; inactive means no such curve, though single readings can be large or run the other way.

SMILES	MARV entry inh	Pf growth 96h	Lassa entry inh	CHX counter	Shiga toxin inh	Pf growth 48h
COC(=O)c1cc(NC(=O)c2ccc(-c3ccccc3)cc2)ccc1Cl	?	-10%	?	-1	15	-2%
O=C(Cc1coc2cc3c(cc12)CCC3)NC1CCCCCCC1	-14%	29%	1%	12*	2	8%
CCc1nc(-c2ccccc2O)n(-c2ccccc2)n1	-3%	/	-8%	-2	-17	9%
Cc1cccc(Nc2nnc(SCC(=O)NCc3cccs3)s2)c1C	-8%	6.6µM*	6%	12	42*	-25%
COc1ccc(C(C)(C)C)cc1NC(=O)c1cccc(S(=O)(=O)N2CCN(C(C)=O)CC2)c1	-12%[46.1 µM]	?	-6%	-6	-5	?
CSc1ccccc1OCc1cc(C(=O)NC2CCOC2)no1 (stereo not given)	/	41%	/	49*	49*	7%
CCN(CC(=O)NCc1ccc(F)cc1)C(=O)CN1CCN(c2ccccc2OC)CC1	-5%[46.1 µM]	13%	4%	-7	-6	3%
Cc1ccc(SCC(=O)Nc2nnc(C(C)(C)C)s2)cc1	-15%[46.1 µM]	44%	-9%[46.1 µM]	0	/	-15%
O=C(CNC(=O)c1ccc(Cl)cc1)OCC(=O)c1ccc2c(c1)OCCO2	-2%	1%	6%	45*	37	/
CNC(=S)N/N=C/c1c(C)nn(-c2ccc(F)cc2)c1Cl	?	?	?	11	6	?
CCOc1ccc(Br)cc1S(=O)(=O)NCc1ccncc1	-30%[46.1 µM]	13µM*	-39%	-3	-7	-1%
COc1ccc(O)c(/C=N/NC(=S)NCCc2ccccc2)c1	?	?	?	3	18	2.6µM*
Cc1ccc2nc3sc(C(=O)N4CCOCC4)c(N)c3cc2c1	0.41µM*	-28%	?	30*	54*	177%
O=C(Nc1ccc(F)cc1)N1CCN(c2ccc3nnc(-c4ccc(F)cc4)n3n2)CC1	1%[46.1 µM]	?	/	-1	10	/
Cc1cc(=O)oc2c(C)c(OCC(=O)NCC3CCC(C(=O)O)CC3)ccc12 (stereo not given)	/	4%	/	-1	-8	29%
Cc1nn2c(N)c(-c3ccccc3)cnc2c1-c1ccccc1	?	58%	5%	17*	31	43%
CCN(CC)c1ccc(C(=O)n2cnc3ccccc32)cc1	?	-19%	?	25*	68	48%
CC(C)(C)CC(=O)Nc1nnc(-c2cccs2)s1	4%[46.1 µM]	?	16%	43*	67*	87%
Cc1ccc(C(=O)/C=C/c2ccc(Br)cc2)o1	?	91%	-14%	-2	-7	?
Cc1ccc(S(=O)(=O)/N=C(\CN2CCOCC2)N2CCCC2)cc1	0%	/	17%	-3	-5	-11%
CCN(CC)c1ccc(NC(=O)CCCOc2cccc(C)c2)cc1	8%[46.1 µM]	-1%	8%	-4	-13	-9%
CN(C)S(=O)(=O)c1cccc(-c2cn3ccccc3n2)c1	?	10µM*	14%	20	21	18%
c1ccc(Nc2nnc(SCc3cccc4ccccc34)s2)cc1	9%[46.1 µM]	8.3µM*	-5%	-1	3	/
Cc1cc2nn(-c3cccc4ccccc34)nc2cc1NC(=O)c1cccs1	?	7.4µM*	-8%	11	13	/
O=C1c2ccccc2C(=O)N1CCc1ccccn1	18%	9%	7%	16*	13	32%
SMILES	MARV entry inh	Pf growth 96h	Lassa entry inh	CHX counter	Shiga toxin inh	Pf growth 48h
O=C(c1ccc(-c2ccc([N+](=O)[O-])cc2)o1)N1CCCCCCC1	/	42%	/	/	/	9%
C#C[C@]1(O)CC[C@H]2[C@@H]3CCC4=Cc5oncc5CC4(C)[C@H]3CCC21C (stereo not given in full)	21µM*	/	?	/	/	/
COc1ccc(S(=O)(=O)Nc2cc(C)nn2-c2ccccc2)cc1	?	34%	17%	0	-14	/
COc1ccccc1NC(=O)CN1CCN(C(=O)c2ccco2)CC1	2%	-25%	0%	-1	-8	2.1µM*
COc1ccc(C)cc1NC(=O)COC(=O)c1ccc2ccccc2n1	/	26%	/	/	/	13%
CCc1ccc(NC(=O)CSc2nc3ccsc3c(=O)n2CCCCCC(=O)O)cc1	21%[46.1 µM]	?	24%	-2	-9	-9%
Cc1nn(-c2ccccc2)c(N)c1Sc1ccccc1[N+](=O)[O-]	?	?	6.3µM*	-5	-10	-15%
CC1CCC(NC(=O)CN(C)S(=O)(=O)c2ccc3c(c2)CCC(=O)N3)CC1 (stereo not given)	2%[46.1 µM]	1.5µM*	-14%[46.1 µM]	-4	-3	-15%
COc1ccc(Cl)cc1C(=O)NNC(=O)COC(=O)c1ccc(Br)o1	-29%	/	16%	/	/	/
COc1c(Cl)cccc1-c1cn2ccc(C)cc2n1	?	293%	?	42*	81*	180%
CC(C)CC1Nc2ncnc(N3CCN(c4ccccc4)CC3)c2N(Cc2ccccc2)C1=O (stereo not given)	/	12µM*	/	/	/	10µM*
Nc1nnc(SCc2ccc([N+](=O)[O-])cc2)s1	6%[46.1 µM]	12%	-1%[46.1 µM]	8.0*	22	12%
OCCN1CCN(CCCN2c3ccccc3Sc3ccc(Cl)cc32)CC1	5µM*	6.6µM*	15µM*	-6	-21	12µM*
Cc1ccc(C(=O)NCCNC(=O)c2ccc(C)nc2)cc1	4%[46.1 µM]	-2%	?	2	19	3%
COc1ccc(-n2nnc3c(SCC(=O)NCC4CCCO4)ncnc32)cc1 (stereo not given)	?	0%	-16%	-2	9	?
CN(C)S(=O)(=O)c1cccc(-c2cn3cc(Cl)ccc3n2)c1	?	-28%	7%	28*	20	/
COc1ccc(CCNC(=O)c2nnn(-c3ccccc3OC)c2N)cc1OC	-16%	?	15%	-2	-2	0%
COc1cc(CN2CCNC(=O)C2CC(=O)N2CCc3ccccc3C2)cc(OC)c1 (stereo not given)	/	95%	/	0	31	13%
CCCOc1ccc(/C=C/C(=O)N2CCOCC2)cc1	/	-4%	/	56*	61*	78%
Cn1c(N)c(C(=O)COC(=O)C2(c3ccc(F)cc3)CCCC2)c(=O)n(C)c1=O	-22%	2.3µM*	-9%	-1	-11	4.1µM*
CC(=O)N1CCN(c2ccc(Nc3ncnc4c3oc3ccccc34)cc2)CC1	?	?	?	43*	128	-21%
CCOC(=O)N1CCN(Cc2ccc(O)c3ncccc23)CC1	?	-19%	?	-2	3	?
